In all, about 1,300 compounds went through this assay and about 750 (58%) were called active. Some of the results follow. Values without a mark were called inactive.
Target: Sulfhydryl oxidase 1 (Homo sapiens) (UniProt O00391)
Test: inhibition of human sulfhydryl oxidase QSOX1 – biochemical, ROS-Glo H2O2 luminescence, HTS, primary screen (AID 1347418)
Conditions: recombinant QSOX1, ROS-Glo H2O2 luminescence, at 12.5 µM, active compounds read high; active = any value above zero unless noted

Chain of Sulfhydryl oxidase 1 (Homo sapiens) (O00391 whole entry, looked up): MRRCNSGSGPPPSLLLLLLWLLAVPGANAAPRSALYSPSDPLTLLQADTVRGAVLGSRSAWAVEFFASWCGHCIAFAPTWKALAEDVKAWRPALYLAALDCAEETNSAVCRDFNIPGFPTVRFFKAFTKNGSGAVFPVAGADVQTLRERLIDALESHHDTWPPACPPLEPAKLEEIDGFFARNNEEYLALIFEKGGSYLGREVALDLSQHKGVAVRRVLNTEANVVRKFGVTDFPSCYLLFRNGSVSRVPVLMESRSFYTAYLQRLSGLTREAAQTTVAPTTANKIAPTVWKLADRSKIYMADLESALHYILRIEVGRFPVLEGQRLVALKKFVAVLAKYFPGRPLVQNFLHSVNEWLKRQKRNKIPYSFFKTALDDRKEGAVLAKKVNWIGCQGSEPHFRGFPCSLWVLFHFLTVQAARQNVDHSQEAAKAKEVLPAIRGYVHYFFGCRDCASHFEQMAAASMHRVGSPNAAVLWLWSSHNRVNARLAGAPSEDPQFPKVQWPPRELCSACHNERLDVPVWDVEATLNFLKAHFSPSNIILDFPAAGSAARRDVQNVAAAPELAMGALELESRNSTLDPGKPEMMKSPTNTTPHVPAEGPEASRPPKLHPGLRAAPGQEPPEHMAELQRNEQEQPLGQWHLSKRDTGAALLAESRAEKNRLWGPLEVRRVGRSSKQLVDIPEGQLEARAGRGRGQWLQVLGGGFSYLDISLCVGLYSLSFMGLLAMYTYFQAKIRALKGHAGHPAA

Row | SMILES | inhibition
1 | NC(N)=Nc1ccc2[nH]c3c(c2c1)C[C@@]1(O)[C@H]2Cc4ccc(O)c5c4[C@@]1(CCN2CC1CC1)[C@H]3O5 | 7.1% [setting not given] (active)
2 | C[C@@H]1O[C@@H](O[C@H]2C[C@@H](O)[C@]3(CO)[C@H]4[C@H](O)C[C@]5(C)[C@@H](C6=CC(=O)OC6)CC[C@]5(O)[C@@H]4CC[C@]3(O)C2)[C@H](O)[C@H](O)[C@H]1O | 1.8% [setting not given] (active)
3 | NC(=O)COc1c(F)cc(SCCNS(=O)(=O)c2ccccc2)cc1F | 4% (active)
4 | CC(C)(O)[C@@H]1[C@H]2OC(=O)[C@@H]1[C@]1(O)C[C@H]3O[C@]34C(=O)O[C@H]2[C@]14C (tested in a mixture with another compound) | -1.5%
5 | CN(C(=O)Cc1ccc(Cl)c(Cl)c1)C(CN1CCCC1)c1cccc(OCC(=O)O)c1 (stereo not given) | 1.2% (active)
6 | CS(=N)(=O)CC[C@H](N)C(=O)O (stereo not given in full) | 2% (active)
7 | NCC(O)c1cc(O)c(O)cc1F (stereo not given) | 12.3% (active)
8 | COc1ccc2c(c1OC)C(=O)O[C@H]2[C@@H]1c2cc3c(cc2CCN1C)OCO3 | -2.2%
9 | O=[N+]([O-])/C=C/c1ccc2c(c1)OCO2 | -5.8%
10 | Cc1sc2ccccc2c1CC1=NCCN1 | -3.3%
11 | O=C(CCCN1CCC2(CC1)C(=O)NCN2c1ccccc1)c1ccc(F)cc1 | -1% [setting not given]
12 | CC[C@@H](CO)NC(=O)[C@@H]1C=C2c3cccc4[nH]cc(c34)C[C@H]2N(C)C1 | 6.3% [setting not given] (active)
13 | Nc1ccncc1 | -1% [setting not given]
14 | O=c1[nH]c2ccccc2n1CCCN1CCC(n2c(=O)[nH]c3cc(Cl)ccc32)CC1 | -1.8% [setting not given]
15 | c1ccc(CCCN2CCN(CCOC(c3ccccc3)c3ccccc3)CC2)cc1 | 7% (active)
16 | C[Se]C[C@H](N)C(=O)O | 3.9% (active)
17 | CC(N)[C@H](O)c1ccc(O)c(O)c1 (stereo not given in full) | 10.4% [setting not given] (active)
18 | O=C1CC[C@@]2(O)C3Cc4ccc(O)c5c4C2(CCN3CC2CC2)[C@H]1O5 (stereo not given in full) | 1.2% [setting not given] (active)
19 | COc1ccc(C(CN(C)C)C2(O)CCCCC2)cc1 (stereo not given) | -1.3%
20 | NCC1(CC(=O)O)CCCCC1 | -2.9% [setting not given]
21 | C[C@H](N)CN1CCc2ccc(Br)cc21 | 35.7% (active)
22 | CCCN1CCC[C@@H]2Cc3[nH]ncc3C[C@H]21 | -2.4%
23 | NCCc1c[nH]c2ccc(C(N)=O)cc12 | 0.5% (active)
24 | Fc1ccc(C(OCCN2CCN(CCCc3ccccc3)CC2)c2ccc(F)cc2)cc1 | 6.5% (active)

Row | SMILES | inhibition
25 | CN1CC[C@@]2(C)c3cc(OC(=O)Nc4ccccc4)ccc3N(C)[C@@H]12 | 8.3% (active)
26 | O=c1[nH]c2ccccc2n1C1CCN(CCCC(c2ccc(F)cc2)c2ccc(F)cc2)CC1 | 4.6% [setting not given] (active)
27 | NC(CP(=O)(O)O)C(=O)O (stereo not given) | 2.8% (active)
28 | CC(C)(C)c1cc(C=C(C#N)C#N)cc(C(C)(C)C)c1O | 27.7% (active)
29 | C[C@@H](N)Cc1cnc[nH]1 | 11.8% (active)
30 | CC[C@@H](C(N)=O)N1CCCC1=O | -2.6% [setting not given]
31 | O=C1/C(=C/c2ccccc2)C[C@@]2(O)[C@H]3Cc4ccc(O)c5c4[C@@]2(CCN3CC2CC2)[C@H]1O5 | -0.8% [setting not given]
32 | CCCn1c(C)c(C(=O)c2ccc3ccccc3c2)c2ccccc21 | 3.4% [setting not given] (active)
33 | NC(N)=NOCCC(N)C(=O)O (stereo not given) | -1%
34 | NC1CC1c1ccccc1 (stereo not given) | -0.7%
35 | CC(N)c1cccc(Cl)c1Cl (stereo not given) | 6.2% (active)
36 | CCOC(=O)c1ncn2c1[C@@H]1CCCN1C(=O)c1cc(OC)ccc1-2 | 3.1% (active)
37 | NCCc1c[nH]c2ccc(O)cc12 | 23.8% (active)
38 | CNCCc1ccc(O)c(O)c1 | 7.7% (active)
39 | Cc1ncc(CNC(=O)N(CCCl)N=O)c(N)n1 | -0.8%
40 | Clc1cc(I)cc(Cl)c1NC1=NCCN1 | -4.1%
41 | COc1ccc2c(c1)c(CCN1CCOCC1)c(C)n2C(=O)c1cccc(Cl)c1Cl | 1.4% (active)
42 | CCC1(C2=NCCN2)Cc2ccccc2O1 (stereo not given) | -2.6%
43 | c1ccc(C2(c3ccccc3)CC2C2=NCCN2)cc1 (stereo not given) | -0.8%
44 | CCCCC/C=C\C/C=C\C/C=C\C/C=C\CCCC(=O)NCC(=O)O | 2.2% (active)
45 | CC(CCc1ccccc1)NC(C)C(O)c1ccc(O)cc1 (stereo not given) | 0.8% (active)
46 | CCCN1CCC[C@@H]2Cc3nc(N)ncc3C[C@H]21 | -0.3%
47 | Cc1nccc2c1[nH]c1ccccc12 | -2% [setting not given]
48 | CN1C2CCC1CC(OC(=O)c1cc(Cl)cc(Cl)c1)C2 (stereo not given) | -0.7%

Row | SMILES | inhibition
49 | CCCCCCCCCCCCCC(=O)O[C@@H]1[C@@H](C)[C@@]2(O)[C@@H](C=C(CO)C[C@@]3(O)C(=O)C(C)=C[C@@H]23)C2C(C)(C)[C@@]21OC(C)=O (stereo not given in full) | 1.1% (active)
50 | O=C1CCCN1CC#CCN1CCCC1 | -8.1% [setting not given]
51 | COc1cc(CC(C)N)c(OC)cc1I (stereo not given) | 4.3% [setting not given] (active)
52 | O=c1c2ccccc2[se]n1-c1ccccc1 | 61% [setting not given] (active)
53 | CCCN1CCc2cc(O)cc3c2[C@H]1Cc1ccc(O)c(O)c1-3 | 29.9% (active)
54 | O=C1NCN(c2ccccc2)C12CCN(CC1COc3ccccc3O1)CC2 (stereo not given) | -3.1%
55 | CCCN(CCC)C1CCc2cccc(O)c2C1 (stereo not given) | -7.7%
56 | CC(Cc1ccc(O)cc1)NCC(O)c1cc(O)cc(O)c1 (stereo not given) | 7.9% [setting not given] (active)
57 | CC(NC(C)(C)C)C(=O)c1cccc(Cl)c1 (stereo not given) | 0.7% [setting not given] (active)
58 | CC(N)Cc1c[nH]c2ccc(OCc3cccs3)cc12 (stereo not given) | 0.1% [setting not given] (active)
59 | CCCN1CC[C@@H]2c3cc(O)ccc3CC[C@@H]21 | -5.9%
60 | CN[C@@H]1C[C@@H](c2ccc(Cl)c(Cl)c2)c2ccccc21 | -1.2%
61 | CCCN1CCC[C@@H](c2cccc(O)c2)C1 | -1.9%
62 | COc1ccc2[nH]c3c(c2c1)CCNC3 | 0.8% (active)
63 | NC(Cn1oc(=O)[nH]c1=O)C(=O)O (stereo not given) | 2.7% (active)
64 | NC(=O)CN1CC(O)CC1=O (stereo not given) | 1.1% [setting not given] (active)
65 | CC(C)Oc1cccnc1N(C)C1CCN(Cc2ccccc2)CC1 | 8.9% (active)
66 | Cc1cccc(C)c1NC(=O)CN1CCCC1=O | 3% [setting not given] (active)
67 | c1ccc2c(c1)OCC(C1=NCCN1)O2 (stereo not given) | -2.6%
68 | C=C(C)[C@H]1CN[C@H](C(=O)O)[C@H]1CC(=O)O | -6.1%
69 | NC1CCc2cc(O)c(O)cc2C1 (stereo not given) | 12.7% (active)
70 | CN(N=O)c1cc(O)ccc1O | 4.1% (active)
